Reference: the supplement of paper PMC11732987, “Enantioselective OTUD7B fragment discovery through chemoproteomics screening and high-throughput optimisation” (Communications Chemistry, 2025)

What was measured:
Test in all cases: log2 ratio of Biotin-Ahx-Ub-VS probe labelling (fragment/DMSO); higher = less target engagement (more negative = stronger competition), active = hit call of the paper (q ≤ 0.05, log2 ratio ≤ -1)
Settings in all cases: compound concentration: 200 uM; treatment time: 3 h
ALG13 = biological target: T1, ALG13 (UniProt Q9NP73)
T1 sequence (whole entry): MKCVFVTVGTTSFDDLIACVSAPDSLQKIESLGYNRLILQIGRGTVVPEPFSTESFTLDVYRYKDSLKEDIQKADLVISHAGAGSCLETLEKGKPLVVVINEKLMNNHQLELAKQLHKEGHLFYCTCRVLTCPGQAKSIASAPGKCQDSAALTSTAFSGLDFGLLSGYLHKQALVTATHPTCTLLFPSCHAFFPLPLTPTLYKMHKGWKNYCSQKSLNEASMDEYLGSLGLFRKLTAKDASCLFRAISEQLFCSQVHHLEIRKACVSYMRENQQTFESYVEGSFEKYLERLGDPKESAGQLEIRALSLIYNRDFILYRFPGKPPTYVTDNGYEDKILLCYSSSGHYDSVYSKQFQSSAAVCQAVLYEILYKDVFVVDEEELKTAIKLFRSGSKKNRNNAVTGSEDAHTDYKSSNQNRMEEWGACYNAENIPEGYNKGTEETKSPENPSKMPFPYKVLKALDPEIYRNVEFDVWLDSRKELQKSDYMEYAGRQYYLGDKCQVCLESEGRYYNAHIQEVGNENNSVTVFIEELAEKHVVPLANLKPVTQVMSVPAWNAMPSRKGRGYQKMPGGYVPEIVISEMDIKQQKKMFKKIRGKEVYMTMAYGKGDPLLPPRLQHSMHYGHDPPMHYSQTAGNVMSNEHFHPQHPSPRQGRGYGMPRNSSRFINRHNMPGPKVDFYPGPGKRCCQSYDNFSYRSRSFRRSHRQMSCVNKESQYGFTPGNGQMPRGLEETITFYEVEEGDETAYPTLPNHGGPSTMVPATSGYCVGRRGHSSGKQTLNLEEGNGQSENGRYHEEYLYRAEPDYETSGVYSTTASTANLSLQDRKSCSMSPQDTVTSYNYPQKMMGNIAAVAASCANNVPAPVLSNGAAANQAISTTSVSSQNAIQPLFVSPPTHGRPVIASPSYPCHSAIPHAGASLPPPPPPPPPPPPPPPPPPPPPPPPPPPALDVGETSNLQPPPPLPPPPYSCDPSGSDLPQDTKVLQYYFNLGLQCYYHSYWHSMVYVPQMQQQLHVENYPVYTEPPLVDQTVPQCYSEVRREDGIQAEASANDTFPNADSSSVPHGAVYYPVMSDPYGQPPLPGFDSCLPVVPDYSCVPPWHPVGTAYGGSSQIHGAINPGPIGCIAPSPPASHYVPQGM
Procedure, shortened: (§1)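 HEK293T lysate (495 µg per sample, in Tris/CHAPS/IGEPAL buffer with protease inhibitors) was exposed in triplicate for 3 h to fragment at 200 µM or to vehicle, then to Biotin-Ahx-Ub-VS at 0.5 µM final for 1 h. Labelled DUBs were enriched on NeutrAvidin, digested with LysC and trypsin, and analysed by diaPASEF LC-MS/MS. Spectronaut label-free quantities were normalised to the global median, and values are average log2 ratios of fragment over vehicle from an unpaired t-test. Only proteins with ≥2 unique peptides were used.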

ATXN3 = ATXN3 (UniProt P54252)
Procedure, shortened: as §1

BAP1 = biological target: T2, BAP1 (UniProt Q92560)
T2 sequence (whole entry): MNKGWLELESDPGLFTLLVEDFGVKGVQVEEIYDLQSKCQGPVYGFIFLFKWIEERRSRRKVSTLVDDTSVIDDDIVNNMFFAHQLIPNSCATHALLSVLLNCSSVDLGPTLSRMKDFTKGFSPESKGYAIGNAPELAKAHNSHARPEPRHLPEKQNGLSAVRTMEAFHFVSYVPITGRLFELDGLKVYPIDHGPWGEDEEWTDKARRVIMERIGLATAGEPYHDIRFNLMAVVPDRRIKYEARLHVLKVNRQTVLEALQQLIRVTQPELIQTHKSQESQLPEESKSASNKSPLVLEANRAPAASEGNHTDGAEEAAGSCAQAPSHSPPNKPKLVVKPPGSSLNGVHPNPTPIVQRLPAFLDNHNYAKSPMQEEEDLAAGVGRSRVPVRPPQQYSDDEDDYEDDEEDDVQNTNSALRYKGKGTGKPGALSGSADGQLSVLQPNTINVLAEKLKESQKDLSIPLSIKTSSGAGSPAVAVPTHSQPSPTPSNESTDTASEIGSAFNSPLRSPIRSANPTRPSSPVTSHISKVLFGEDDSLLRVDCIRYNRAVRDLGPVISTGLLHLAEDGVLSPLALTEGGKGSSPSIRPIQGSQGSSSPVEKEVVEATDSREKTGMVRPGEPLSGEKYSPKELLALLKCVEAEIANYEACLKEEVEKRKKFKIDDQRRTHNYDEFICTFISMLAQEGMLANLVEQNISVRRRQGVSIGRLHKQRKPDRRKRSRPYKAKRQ
Procedure, shortened: as §1

EIF3F = EIF3F (UniProt O00303)
Procedure, shortened: as §1

EIF3H = EIF3H (UniProt O15372)
Procedure, shortened: as §1

FAM105A = biological target: T3, FAM105A (UniProt Q9NUU6)
T3 sequence (whole entry): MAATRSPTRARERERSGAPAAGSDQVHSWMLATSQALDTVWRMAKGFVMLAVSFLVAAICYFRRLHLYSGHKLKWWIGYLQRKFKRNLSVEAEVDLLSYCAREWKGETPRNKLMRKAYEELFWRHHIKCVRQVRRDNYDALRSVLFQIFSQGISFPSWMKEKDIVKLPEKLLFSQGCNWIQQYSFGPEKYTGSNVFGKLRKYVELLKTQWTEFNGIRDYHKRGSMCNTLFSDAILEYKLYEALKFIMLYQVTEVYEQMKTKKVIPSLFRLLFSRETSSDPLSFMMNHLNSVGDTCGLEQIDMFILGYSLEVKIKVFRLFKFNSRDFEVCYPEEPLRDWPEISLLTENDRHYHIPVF
Procedure, shortened: as §1

OTUB1 = OTUB1 (UniProt Q96FW1)
Procedure, shortened: as §1

OTUD4 = biological target: T4, OTUD4 (UniProt Q01804)
T4 sequence (whole entry): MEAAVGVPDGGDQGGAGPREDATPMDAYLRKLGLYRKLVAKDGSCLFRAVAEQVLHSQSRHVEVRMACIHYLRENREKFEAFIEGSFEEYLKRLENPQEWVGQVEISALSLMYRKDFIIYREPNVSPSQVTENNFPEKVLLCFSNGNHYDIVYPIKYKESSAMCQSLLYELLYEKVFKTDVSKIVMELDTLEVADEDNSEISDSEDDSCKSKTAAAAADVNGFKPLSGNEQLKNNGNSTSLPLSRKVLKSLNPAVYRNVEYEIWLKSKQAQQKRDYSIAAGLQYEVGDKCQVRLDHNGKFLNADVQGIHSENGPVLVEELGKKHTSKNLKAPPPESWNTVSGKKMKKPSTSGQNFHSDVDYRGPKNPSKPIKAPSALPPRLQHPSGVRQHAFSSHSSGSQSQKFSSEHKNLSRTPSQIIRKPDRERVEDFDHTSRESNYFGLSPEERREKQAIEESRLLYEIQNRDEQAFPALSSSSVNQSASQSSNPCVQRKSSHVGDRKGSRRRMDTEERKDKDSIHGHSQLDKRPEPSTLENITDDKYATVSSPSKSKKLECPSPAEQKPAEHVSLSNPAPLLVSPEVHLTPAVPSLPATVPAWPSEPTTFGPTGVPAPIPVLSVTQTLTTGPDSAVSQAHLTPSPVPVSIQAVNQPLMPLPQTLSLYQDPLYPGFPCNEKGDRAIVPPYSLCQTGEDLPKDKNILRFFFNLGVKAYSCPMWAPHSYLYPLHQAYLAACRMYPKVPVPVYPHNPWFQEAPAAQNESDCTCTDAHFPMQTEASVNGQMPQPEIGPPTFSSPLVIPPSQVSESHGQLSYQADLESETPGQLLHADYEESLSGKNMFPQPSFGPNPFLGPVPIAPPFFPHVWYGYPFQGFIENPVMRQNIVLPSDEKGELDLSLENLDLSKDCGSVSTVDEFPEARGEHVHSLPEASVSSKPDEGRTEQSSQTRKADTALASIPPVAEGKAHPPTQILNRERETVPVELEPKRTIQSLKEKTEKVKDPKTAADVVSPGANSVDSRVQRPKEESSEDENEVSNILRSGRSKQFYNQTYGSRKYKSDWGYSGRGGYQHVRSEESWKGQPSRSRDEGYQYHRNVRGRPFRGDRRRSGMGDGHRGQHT
Procedure, shortened: as §1

OTUD5 = biological target: T5, OTUD5 (UniProt Q96G74)
T5 sequence (whole entry): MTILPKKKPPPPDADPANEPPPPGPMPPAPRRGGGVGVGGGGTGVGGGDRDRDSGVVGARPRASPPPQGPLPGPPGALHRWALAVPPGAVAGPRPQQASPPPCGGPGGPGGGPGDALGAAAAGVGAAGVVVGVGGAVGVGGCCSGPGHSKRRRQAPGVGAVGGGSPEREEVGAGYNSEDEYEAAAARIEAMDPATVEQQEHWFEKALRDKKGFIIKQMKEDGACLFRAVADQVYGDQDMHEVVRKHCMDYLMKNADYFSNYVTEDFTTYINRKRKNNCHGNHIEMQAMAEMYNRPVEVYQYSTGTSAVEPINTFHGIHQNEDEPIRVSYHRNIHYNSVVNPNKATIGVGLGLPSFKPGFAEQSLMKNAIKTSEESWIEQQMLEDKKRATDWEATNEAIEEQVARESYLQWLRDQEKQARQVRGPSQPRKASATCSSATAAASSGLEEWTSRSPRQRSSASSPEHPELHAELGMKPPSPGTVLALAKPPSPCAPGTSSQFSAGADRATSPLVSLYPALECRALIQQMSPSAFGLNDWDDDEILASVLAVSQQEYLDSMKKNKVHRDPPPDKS
Procedure, shortened: as §1

Measured: log2 ratio of Biotin-Ahx-Ub-VS probe labelling

Chain of EIF3F (O00303 whole entry): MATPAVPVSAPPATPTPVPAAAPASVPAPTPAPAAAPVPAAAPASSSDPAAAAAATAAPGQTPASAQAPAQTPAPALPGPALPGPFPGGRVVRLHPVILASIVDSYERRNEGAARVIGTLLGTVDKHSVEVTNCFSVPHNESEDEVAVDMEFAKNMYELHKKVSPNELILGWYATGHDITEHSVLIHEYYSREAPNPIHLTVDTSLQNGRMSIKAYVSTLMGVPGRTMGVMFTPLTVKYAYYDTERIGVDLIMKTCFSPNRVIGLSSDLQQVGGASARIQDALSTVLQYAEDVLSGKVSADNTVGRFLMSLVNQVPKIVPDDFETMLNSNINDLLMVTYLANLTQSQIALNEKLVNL
Chain of OTUB1 (Q96FW1 whole entry): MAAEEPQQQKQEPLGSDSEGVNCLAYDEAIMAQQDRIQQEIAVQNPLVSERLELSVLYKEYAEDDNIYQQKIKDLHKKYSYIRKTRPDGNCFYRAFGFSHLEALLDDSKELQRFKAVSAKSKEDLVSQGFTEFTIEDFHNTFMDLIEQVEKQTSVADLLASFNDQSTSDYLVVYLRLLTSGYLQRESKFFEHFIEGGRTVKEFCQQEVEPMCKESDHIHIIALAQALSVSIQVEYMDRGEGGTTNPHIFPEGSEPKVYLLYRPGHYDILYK
Chain of ATXN3 (P54252 whole entry): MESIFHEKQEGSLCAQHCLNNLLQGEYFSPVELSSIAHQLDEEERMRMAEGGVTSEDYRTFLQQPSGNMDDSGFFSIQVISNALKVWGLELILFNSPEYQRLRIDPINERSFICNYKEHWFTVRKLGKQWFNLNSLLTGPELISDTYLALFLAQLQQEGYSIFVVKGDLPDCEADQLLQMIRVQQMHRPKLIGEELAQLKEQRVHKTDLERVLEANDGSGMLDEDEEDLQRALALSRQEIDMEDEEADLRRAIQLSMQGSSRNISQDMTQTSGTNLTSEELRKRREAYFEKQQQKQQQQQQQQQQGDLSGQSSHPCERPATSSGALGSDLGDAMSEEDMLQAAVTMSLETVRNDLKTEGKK
Chain of EIF3H (O15372 whole entry): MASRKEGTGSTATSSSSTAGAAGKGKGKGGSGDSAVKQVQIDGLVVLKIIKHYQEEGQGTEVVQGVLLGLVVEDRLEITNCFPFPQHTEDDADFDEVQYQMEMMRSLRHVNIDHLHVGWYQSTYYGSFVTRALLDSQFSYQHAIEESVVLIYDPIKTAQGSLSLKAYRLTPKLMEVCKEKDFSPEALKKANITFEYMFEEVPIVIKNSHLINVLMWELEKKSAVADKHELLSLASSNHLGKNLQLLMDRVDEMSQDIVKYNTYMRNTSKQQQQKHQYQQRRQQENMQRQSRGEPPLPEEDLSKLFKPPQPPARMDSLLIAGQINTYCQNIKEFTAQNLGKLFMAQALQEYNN

C/C(=C\CNC(=O)CCl)c1cnn(C)c1.Cl
active: BAP1 -1.56
inactive: ALG13 0.0802 | ATXN3 -0.277 | EIF3F -0.217 | EIF3H 0.0454 | FAM105A 0.298 | OTUB1 -0.376 | OTUD4 0.00615 | OTUD5 -0.115
